In the library only some 1.1% were active in any assay of this set; here they are far more common.
HTR5A ag ctr – activates human HTR5A in OPRM1-OPRD1 agonist counter-screen. HTR5A agonist assay, luminescence, cell-based. 340,000 compounds, 0.61% hits. activation, % at 9.3 µM. AID 504692. P47898; in the data active = activation mostly above about 9.5%, no sharp cut-off; inactive = mostly below about 7.6%
Target sequence (P47898 whole entry, looked up): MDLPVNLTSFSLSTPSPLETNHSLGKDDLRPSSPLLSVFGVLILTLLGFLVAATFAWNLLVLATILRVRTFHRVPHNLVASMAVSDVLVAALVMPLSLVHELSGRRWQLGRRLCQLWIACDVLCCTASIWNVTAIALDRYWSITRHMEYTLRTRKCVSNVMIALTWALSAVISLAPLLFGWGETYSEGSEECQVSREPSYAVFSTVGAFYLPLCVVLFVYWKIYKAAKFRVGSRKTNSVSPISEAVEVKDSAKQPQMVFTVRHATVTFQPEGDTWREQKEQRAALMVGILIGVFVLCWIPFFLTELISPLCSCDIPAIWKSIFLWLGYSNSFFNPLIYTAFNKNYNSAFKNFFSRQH
HTR5A inv ctr – inverse agonist of human HTR5A in OPRM1-OPRD1 counter-screen; AID 504634; 340,000 compounds, 0.083% hits; inhibition, % at 9.3 µM; HTR5A cell line, luminescence, inverse agonism; in the data active = inhibition mostly above about 23%, no sharp cut-off; inactive = mostly below about 18%
OPRM1-OPRD1 ag – OPRM1-OPRD1 heterodimerization agonism | P35372+P41143 | activation, % at 9.3 µM | AID 504326 | 340,000 compounds, 0.3% hits | cells, luminescence; in the data active = activation above about 18%
OPRM1-OPRD1 inv – inverse agonist of human OPRM1-OPRD1 heterodimerization | cell-based MOR-DOR heterodimer luminescence, inverse agonism | inhibition, % at 9.3 µM | 340,000 compounds, 0.21% hits; in the data active = inhibition above about 22%, passing the limit was not always enough
Hits are given with their value; – = inactive.

SMILES | HTR5A ag ctr | HTR5A inv ctr | OPRM1-OPRD1 ag | OPRM1-OPRD1 inv
COc1ccccc1N(C)S(=O)(=O)c1ccc(C)c(C(=O)NCc2ccccn2)c1 | – | – | – | –
CS(=O)(=O)c1sc(C#N)c2c1C(=O)CC(c1ccccc1)C2 (stereo not given) | – | – | – | 35
CON=C1C=C(C)C(=O)C(C)=C1C | – | – | – | –
O=c1[nH]c(C2CCN(S(=O)(=O)c3ccccc3F)CC2)nc2c1nnn2Cc1ccc(OC(F)(F)F)cc1 | – | – | – | –
N#CC1C(=O)NC(c2ccccc2)=CC1c1ccccc1 (stereo not given) | – | 52 | – | 69
Cc1cccc(C)c1N(C(=O)c1ccco1)C(C(=O)NC1CCCC1)c1ccncc1 (stereo not given) | – | – | – | –
O=C(O)C1CCCN(S(=O)(=O)c2ccc(-c3ccc(=O)[nH]n3)s2)C1 (stereo not given) | – | – | – | –
Cc1cc(C(C)(C)C)cc(C)c1Cn1c2[n+](c3ccc(C(F)(F)F)cc31)CCCCC2 | 11 | – | – | –
Cc1cccc(C)c1NC(=O)C(=O)NCCc1c[nH]c2ccccc12 | – | – | – | –
CC(=O)N1N=C(c2ccccc2)CC1c1cccc([N+](=O)[O-])c1 (stereo not given) | – | – | – | –
CCOC(=O)c1coc(C(=O)OCC)c1C(=O)OCC | – | – | – | –
CSC1=C(C#N)C(c2ccccc2Cl)C2=C(N1)c1ccccc1C2=O (stereo not given) | – | – | – | –
O=C(Nc1ccccn1)c1ccc2ccccc2n1 | 8.9 | – | – | –
COc1cccc(C=NNc2nc3ccccc3s2)c1OC | 9.7 | – | – | –
COc1ccc(NC(=O)c2[nH]c(C)c(C(C)=O)c2C)cc1S(=O)(=O)Nc1ccc(Br)cc1 | 13 | – | – | –
CCOC(=O)c1oc2ccccc2c1COC(=O)CNC(=O)c1ccc(C)cc1 | – | – | – | –
CC1(C)C(c2ccccc2)=NC(c2ccccc2)N1O (stereo not given) | – | – | – | –
Cc1c(NC(=O)c2ccc3c(c2)C(=O)N(CC2CCCO2)C3=O)cccc1C(=O)O (stereo not given) | 10.4 | – | – | –
c1ccc(-c2nc(C3CCCCC3)c3ccccc3n2)cc1 | 13 | – | – | –
O=C(Nc1ccc(S(=O)(=O)N2CCOCC2)cc1)c1ccc(Cl)cc1Cl | – | – | – | –
C/C(=N/NS(=O)(=O)c1cc(C)ccc1C)c1c[nH]c2ccccc12 | 12 | – | – | –
COc1ccccc1N(CC(=O)NCCSc1ccccn1)S(=O)(=O)c1ccccc1 | 12 | – | – | –
Cc1cc(S(=O)(=O)Nc2ccc(C(=O)N3CCN(c4ccccc4O)CC3)cc2)ccc1F | 14 | – | – | –
Cc1ccc(C(OCC(O)CNC(CO)C(O)c2ccc([N+](=O)[O-])cc2)c2ccccc2)cc1 (stereo not given) | – | – | – | –
O=c1ccc2cc(S(=O)(=O)N3CCN(c4ccccc4)CC3)ccc2[nH]1 | – | – | – | –
SMILES | HTR5A ag ctr | HTR5A inv ctr | OPRM1-OPRD1 ag | OPRM1-OPRD1 inv
Cn1cnc(C(=O)NC2CCN(C(=O)OC(C)(C)C)CC2)c1C(=O)NC1CCN(C(=O)OC(C)(C)C)CC1 | – | – | – | –
Cc1cccc(OCC(=O)NCC(=O)N/N=C/c2ccc(O)cc2O)c1 | – | – | – | –
COc1cc(CNCCc2c[nH]c3ccccc23)ccc1OCc1ccc(F)cc1 | 11 | – | – | –
COc1ccc(-n2c(Cn3c(=O)sc4ccccc43)nnc2SC)cc1 | 11.8 | – | – | –
COc1ccc(NS(=O)(=O)c2cc(NC(=O)COc3ccc(OC)cc3)ccc2N2CCOCC2)cc1 | – | – | – | –
Nc1cccc(Nc2nc(OC(C(F)(F)F)C(F)(F)F)nc(OC(C(F)(F)F)C(F)(F)F)n2)c1 | 12.2 | – | – | –
O=C(NCC1COc2ccccc2O1)c1cn(Cc2ccc(F)cc2)nn1 (stereo not given) | 12.9 | – | – | –
Cc1ccc(OCCC(=O)OCC(=O)Nc2ccc3c(c2)OCCO3)cc1 | – | – | – | –
COc1ccc(-c2cn(-c3ccc(C)c(Cl)c3)c(=S)[nH]2)cc1OC | 12 | – | – | –
C/C(=N\NC(=S)NCc1ccccc1)c1ccc(C)o1 | – | – | – | –
COc1ccc(CNC(=O)Cc2cccs2)cc1 | – | – | – | –
COc1cccc(-c2c(C(=O)N/N=C(\C)c3cccs3)nnn2-c2nonc2N)c1 | – | – | – | –
CC[C@]12c3[nH]c4cc(-c5ccco5)ccc4c3CCN1C(=O)[C@@H](CC(=O)NCc1ccco1)C[C@@H]2C(=O)N1CCN(C(=O)C2CC2)CC1 | 4.4 | – | – | –
COCCN=C1N[C@@H](c2cccc(C(F)(F)F)c2)C(C(=O)OC)=C(C)N1Cc1ccccc1 | – | – | – | –
COc1ccc(Cl)cc1S(=O)(=O)n1ccnc1 | 9.2 | – | – | –
COc1ccc(NC(=O)c2ccc3ccccc3n2)cc1S(=O)(=O)N1CCCCC1 | – | – | – | –
O=S(=O)(NNc1ncc(C(F)(F)F)cc1Cl)c1ccc(F)cc1F | – | – | – | –
COc1cc(N2CCC(O)CC2)ccc1Nc1nnc(Cl)c(Nc2ccccc2S(C)(=O)=O)n1 | – | 26 | – | –
O=C(NCc1ccco1)c1ccc(C(=O)NCc2ccco2)s1 | 10 | – | – | –
CC1(c2ccc(Cl)cc2Cl)NC(=O)N(CC(=O)NC2CCCCC2)C1=O (stereo not given) | – | – | – | –
CCn1nc(NC(=O)c2cccnc2)c2cc3cccc(C)c3nc21 | 18 | – | – | –
CC(=O)c1ccc(NC(=O)CSc2ccsc2[N+](=O)[O-])cc1 | 9.4 | – | – | –
O=C(Nc1ccc(C(=O)N2CCOCC2)cc1)C1CC1 | – | – | – | –
COc1cc2c(cc1CNC[C@H]1O[C@@H](n3cnc4c(N)ncnc43)[C@H](O)[C@@H]1O)OCO2 | – | – | – | –
O=C(O)c1ccc(CNS(=O)(=O)c2ccc3ccccc3c2)cc1 | 9.9 | – | – | –
SMILES | HTR5A ag ctr | HTR5A inv ctr | OPRM1-OPRD1 ag | OPRM1-OPRD1 inv
CSc1cccc(CNC(=O)C2CCC(=O)N(CC3CCCCC3)C2)c1 (stereo not given) | – | – | – | –
CC(C)C[C@H](NC(=O)c1nc[nH]c1C(=O)NC1CCN(C(=O)OC(C)(C)C)CC1)C(=O)OCc1ccccc1 | 12 | – | – | –
CCOc1cc(/C=N/NC(=O)c2ccncc2)ccc1OC(=O)c1ccccc1 | – | – | – | –
c1ccc(CNc2nc(NCc3ccccc3)c3ccccc3n2)cc1 | 19 | – | 40 | –
O=S(=O)(/N=C(/Nc1cccnc1)c1ccccc1)c1ccc(F)cc1F | 14 | – | – | –
CCn1nc(NC(=O)C(C)C)c2cc3cccc(C)c3nc21 | 11 | – | – | –
Cc1sc(NC(=O)CN(CCc2ccccc2)C(=O)C2CC2)c(C(N)=O)c1C | – | – | – | –
O=C(CSC(=S)N1CCCC1)NCCc1ccccc1 | – | – | – | –
Cn1c(=O)c2c(nc(NCc3ccco3)n2C/C=C/c2ccccc2)n(C)c1=O | 11 | – | – | –
CCCN(CC(=O)Nc1ccccc1C)C(=O)COC(=O)c1cnc(C)cn1 | 10 | – | – | –
COc1ccc(NC(=O)CCOc2ccccc2)cc1 | – | – | – | –
COc1ccccc1N(C(=O)CCl)c1cn(C(C)=O)c2ccccc12 | 39 | – | 50 | –
Cc1ccc(S(=O)(=O)NCc2ccc(C(=O)N3CCN(c4ccc([N+](=O)[O-])cc4)CC3)cc2)cc1 | 11 | – | – | –
N#C/C(=C\c1cccnc1)C(=O)Nc1ccc(S(N)(=O)=O)cc1 | – | – | – | –

Screening results as filed in PubChem.
